Where “and” joins values, the source holds several entries; their conditions need not be identical. Identical values can stand only once. The source holds several records for some structures; these can differ, active in one and inactive in another. Calls of active or inactive are those of the source. How the source made its calls: active means hit-call score of the fitted dose curve at least 0.9, where 1 is the maximum; inactive means score below 0.9.
What was measured:
Conditions in all cases: mRNA level, 48 h; actives raise or lower the signal
CYP3A5 (gene 1577) = assay: LTEA_HepaRG_CYP3A5: Life Technologies and Expression Analysis (LTEA) Assay for CYP3A5 using HepaRG (AID 2283493)
How it was run: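 Readout was CYP3A5 mRNA by qRT-PCR. HepaRG cultures were exposed for 48 h in serum-free induction medium to chemicals at up to 100 uM, and responses were fitted in both directions relative to DMSO vehicle.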

[1] = read-out: Fatty Acid-Binding Protein 1 (FABP1), FABP1 (gene 2168); assay: LTEA_HepaRG_FABP1: Life Technologies and Expression Analysis (LTEA) Assay for Fatty Acid-Binding Protein 1 (FABP1) using HepaRG (AID 2283494)
How it was run: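 FABP1 expression by TaqMan qRT-PCR, normalised to three housekeeping genes, in HepaRG cells after 48 h chemical treatment. Eight-point half-log series topping at 100 uM in 0.5% DMSO, duplicates; gain or loss fitted relative to vehicle.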

[2] = read-out: Cytochrome P450 4A22 (Homo sapiens) (UniProt Q5TCH4); assay: LTEA_HepaRG_CYP4A22: Life Technologies and Expression Analysis (LTEA) Assay for Cytochrome P450 4A22 (CYP4A22) using HepaRG (AID 2283495)
How it was run: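 HepaRG, 48 h post-plating -> serum-free induction medium; dosed 48 h, duplicate, 8 conc. (100 uM top, half-log), 0.5% DMSO. Readout: CYP4A22 mRNA by qRT-PCR, ACTB/GAPDH/POLR2A normalization; gain/loss fit relative to DMSO.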

[3] = read-out: Cytochrome P450 7A1 (Homo sapiens) (UniProt P22680); assay: LTEA_HepaRG_CYP7A1: Life Technologies and Expression Analysis (LTEA) Assay for Cytochrome P450 7A1 (CYP7A1) using HepaRG (AID 2283496)
How it was run: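 Using 0.5% DMSO as vehicle and baseline, chemicals were tested in duplicate over an 8-point range from 100 uM on HepaRG cells for 48 h; qRT-PCR signals were normalised to ACTB, GAPDH and POLR2A.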

[4] = read-out: Glutathione S-Transferase (GSTA2), GSTA2 (gene 2939); assay: LTEA_HepaRG_GSTA2: Life Technologies and Expression Analysis (LTEA) Assay for Glutathione S-Transferase (GSTA2) using HepaRG (AID 2283497)
How it was run: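 GSTA2 transcript levels came from Fluidigm TaqMan qRT-PCR normalized to three housekeeping genes, fitted in both directions against DMSO. HepaRG cultures received chemicals for 48 h in serum-free induction medium (0.5% DMSO), 8 half-log concentrations up to 100 uM, duplicate.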

[5] = read-out: Glutamate-cysteine ligase catalytic (GCLC), GCLC (gene 2729); assay: LTEA_HepaRG_GCLC: Life Technologies and Expression Analysis (LTEA) Assay for Glutamate-cysteine ligase catalytic (GCLC) using HepaRG (AID 2283498)
How it was run: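 Expression by TaqMan qRT-PCR, normalized to three housekeeping genes (ACTB, GAPDH, POLR2A), with up- or down-regulation fitted against DMSO. HepaRG cells dosed in duplicate for 48 h with 8 half-log concentrations up to 100 uM, vehicle 0.5% DMSO.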

[6] = read-out: growth arrest and DNA damage 45 (GADD45G), GADD45G (gene 10912); assay: LTEA_HepaRG_GADD45G: Life Technologies and Expression Analysis (LTEA) Assay for growth arrest and DNA damage 45 (GADD45G) using HepaRG (AID 2283499)
How it was run: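 HepaRG, 48 h exposure, top 100 uM, half-log 8-point series, 0.5% DMSO vehicle, duplicates. Readout: GADD45G transcript by qRT-PCR (Fluidigm array), housekeeping-normalised (ACTB/GAPDH/POLR2A). Bidirectional curve fit vs DMSO baseline.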

[7] = read-out: Glutathione S-transferase M3 (GSTM3), GSTM3 (gene 2947); assay: LTEA_HepaRG_GSTM3: Life Technologies and Expression Analysis (LTEA) Assay for Glutathione S-transferase M3 (GSTM3) using HepaRG (AID 2283501)
How it was run: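 qRT-PCR read-out of GSTM3 transcript, normalized to three housekeeping genes, from human HepaRG cells after 48 h chemical exposure. Eight-point half-log series, top 100 uM, 0.5% DMSO vehicle; gain or loss fitted relative to DMSO baseline.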

[8] = read-out: Heat shock 70 kDa protein 1 (HSPA1A), gene 3303; assay: LTEA_HepaRG_HSPA1A: Life Technologies and Expression Analysis (LTEA) Assay for Heat shock 70 kDa protein 1 (HSPA1A) using HepaRG (AID 2283502)
How it was run: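 An oxidative-stress marker readout: HepaRG cells treated 48 h in duplicate with an eight-point series (highest 100 uM) had HSPA1A mRNA quantified by TaqMan qRT-PCR. Activity was fitted in both directions using 0.5% DMSO as baseline.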

[9] = read-out: Hypoxia-inducible factor 1-alpha (Homo sapiens) (UniProt Q16665); assay: LTEA_HepaRG_HIF1A: Life Technologies and Expression Analysis (LTEA) Assay for Hypoxia-inducible factor 1 (HIF1A) Trancription factor using HepaRG (AID 2283503);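 further: HIF1A transcript by TaqMan qRT-PCR normalized to ACTB GAPDH and POLR2A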
How it was run: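 Gain- or loss-of-signal HIF1A mRNA changes are fitted against a DMSO baseline. HepaRG cultures receive eight concentrations, highest 100 uM, for 48 h in serum-free induction medium with 0.5% DMSO.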

[10] = read-out: 3-Hydroxy-3-Methylglutaryl-CoA Synthase 2 (HMGCS2), HMGCS2 (gene 3158); assay: LTEA_HepaRG_HMGCS2: Life Technologies and Expression Analysis (LTEA) Assay for 3-Hydroxy-3-Methylglutaryl-CoA Synthase 2 (HMGCS2) using HepaRG (AID 2283504)
How it was run: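 qRT-PCR read-out of HMGCS2 transcript, normalised to three housekeeping genes, in HepaRG cells after 48 h chemical exposure. Eight-point curves from 100 uM, half-log dilutions, 0.5% DMSO vehicle; gain or loss fitted relative to DMSO baseline.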

HGF (gene 3082) = assay: LTEA_HepaRG_HGF: Life Technologies and Expression Analysis (LTEA) Assay for Hepatocyte Growth Facto (HGF) using HepaRG (AID 2283505)
How it was run: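 HepaRG, 48 h dosing, 8-pt half-log series from 100 uM in 0.5% DMSO, duplicates. Readout: TaqMan qRT-PCR of HGF mRNA, housekeeping-normalized; bidirectional curve fit vs DMSO baseline.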

[11] = read-out: Insulin Like Growth Factor 1 (IGF1), IGF1 (gene 3479); assay: LTEA_HepaRG_IGF1: Life Technologies and Expression Analysis (LTEA) Assay for Insulin Like Growth Factor 1 (IGF1) using HepaRG (AID 2283506)
How it was run: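 Endpoint: IGF1 mRNA change by qRT-PCR, housekeeping-normalized, fitted bidirectionally relative to 0.5% DMSO vehicle. Human HepaRG cells were treated 48 h in serum-free induction medium, eight half-log concentrations topping at 100 uM.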

[12] = read-out: Intercellular Adhesion Molecule 1 (ICAM1), ICAM1 (gene 3383); assay: LTEA_HepaRG_ICAM1: Life Technologies and Expression Analysis (LTEA) Assay for Intercellular Adhesion Molecule 1 (ICAM1) using HepaRG (AID 2283507)
How it was run: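 HepaRG, 48 h exposure, 8-pt half-log series from 100 uM, 0.5% DMSO vehicle, duplicates. Readout: TaqMan qRT-PCR mRNA, housekeeping-normalized (ACTB/GAPDH/POLR2A). Bidirectional curve fit vs DMSO baseline.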

[13] = read-out: Insulin-like growth factor-binding protein 1 (IGFBP1), IGFBP1 (gene 3484); assay: LTEA_HepaRG_IGFBP1: Life Technologies and Expression Analysis (LTEA) Assay for Insulin-like growth factor-binding protein 1 (IGFBP1) using HepaRG (AID 2283508)
How it was run: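 qRT-PCR mRNA read-out (TaqMan, Fluidigm array), normalised to three housekeeping genes; HepaRG cells, 48 h exposure, 8-pt half-log series from 100 uM, 0.5% DMSO vehicle; bidirectional curve fit vs DMSO baseline.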

[14] = read-out: Interleukin 6 (IL6), IL6 (gene 3569); assay: LTEA_HepaRG_IL6: Life Technologies and Expression Analysis (LTEA) Assay for Interleukin 6 (IL6) using HepaRG (AID 2283509)
How it was run: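 Transcript levels, normalized to three housekeeping genes, were quantified by qRT-PCR after 48 h chemical treatment of HepaRG cells. Eight-point half-log series from 100 uM in 0.5% DMSO, duplicates. Fitted both directions against DMSO baseline.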

[15] = read-out: Interleukin 6 Receptor (IL6R), IL6R (gene 3570); assay: LTEA_HepaRG_IL6R: Life Technologies and Expression Analysis (LTEA) Assay for Interleukin 6 Receptor (IL6R) using HepaRG (AID 2283510)
How it was run: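 In this HepaRG screen, test chemicals act on cells for 48 h at up to 100 uM (eight half-log points, duplicate wells). IL6R expression is quantified by qRT-PCR after normalization to ACTB, GAPDH and POLR2A, with DMSO as baseline.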

[16] = read-out: Glutamate-cysteine ligase regulatory (GCLM), GCLM (gene 2730); assay: LTEA_HepaRG_GCLM: Life Technologies and Expression Analysis (LTEA) Assay for Glutamate-cysteine ligase regulatory (GCLM) using HepaRG (AID 2283500)
How it was run: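 In this multiplexed HepaRG gene-expression assay, GCLM mRNA change after 48 h treatment (8 concentrations, max 100 uM) was scored against DMSO by bidirectional curve fitting.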

[17] = read-out: Keratin 19 (KRT19), KRT19 (gene 3880); assay: LTEA_HepaRG_KRT19: Life Technologies and Expression Analysis (LTEA) Assay for Keratin 19 (KRT19) using HepaRG (AID 2283512)
How it was run: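 HepaRG, 48 h chemical exposure, 8-pt half-log CRC from 100 uM, 0.5% DMSO vehicle, duplicates. Readout: TaqMan qRT-PCR of KRT19 mRNA, housekeeping-normalized (ACTB/GAPDH/POLR2A). Bidirectional fit vs DMSO baseline.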

[18] = read-out: Potassium channel subfamily K member 1 (KCNK1), KCNK1 (gene 3775); assay: LTEA_HepaRG_KCNK1: Life Technologies and Expression Analysis (LTEA) Assay for Potassium channel subfamily K member 1 (KCNK1) using HepaRG (AID 2283511)
How it was run: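 KCNK1 transcript measured by TaqMan qRT-PCR against three housekeeping genes, after HepaRG cells were treated 48 h with eight half-log concentrations (top 100 uM, 0.5% DMSO). Curves fitted bidirectionally relative to vehicle.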

Measured: AC50

Hypoxia-inducible factor 1-alpha (Homo sapiens), sequence (Q16665 whole entry, looked up): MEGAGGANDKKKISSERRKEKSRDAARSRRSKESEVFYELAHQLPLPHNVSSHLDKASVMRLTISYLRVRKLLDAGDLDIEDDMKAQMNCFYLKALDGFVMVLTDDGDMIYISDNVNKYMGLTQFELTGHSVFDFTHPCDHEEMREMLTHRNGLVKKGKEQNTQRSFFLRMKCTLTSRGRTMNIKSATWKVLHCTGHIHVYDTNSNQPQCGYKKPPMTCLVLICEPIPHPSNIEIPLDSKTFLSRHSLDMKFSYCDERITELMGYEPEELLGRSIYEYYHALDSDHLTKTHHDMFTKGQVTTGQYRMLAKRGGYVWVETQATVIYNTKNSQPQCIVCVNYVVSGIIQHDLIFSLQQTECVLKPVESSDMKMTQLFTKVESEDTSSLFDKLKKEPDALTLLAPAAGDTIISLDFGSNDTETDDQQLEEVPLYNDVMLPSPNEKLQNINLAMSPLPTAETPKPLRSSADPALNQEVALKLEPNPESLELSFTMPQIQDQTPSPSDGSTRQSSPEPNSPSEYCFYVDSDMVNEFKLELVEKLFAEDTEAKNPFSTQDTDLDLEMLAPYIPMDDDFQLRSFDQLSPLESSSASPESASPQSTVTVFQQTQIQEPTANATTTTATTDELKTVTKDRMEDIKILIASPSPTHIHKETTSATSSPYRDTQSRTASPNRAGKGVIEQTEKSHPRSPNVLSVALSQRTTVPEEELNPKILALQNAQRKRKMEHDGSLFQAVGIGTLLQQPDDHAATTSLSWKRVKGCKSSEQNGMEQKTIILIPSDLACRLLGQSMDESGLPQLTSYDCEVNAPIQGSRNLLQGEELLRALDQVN

O=C(NC(=O)c1c(F)cccc1F)Nc1ccc(OC(F)(F)C(F)OC(F)(F)F)c(Cl)c1 (stereo not drawn)
not listed: [16] | [17] | [18]
inactive: all other assays above

O=S(=O)(O)C(F)(F)C(F)(F)C(F)(F)C(F)(F)C(F)(F)C(F)(F)C(F)(F)C(F)(F)F
inactive: CYP3A5 (gene 1577) | [1] | [3] | [5] | [6] | [7] | [8] | [9] | HGF (gene 3082) | [12] | [13] | [14]
active: [1] 94.2 µM and 77 µM | [2] 89.2 µM [middle of 4 runs] | [3] 94.4 µM and 94 µM and 75.4 µM | [4] 76.5 µM [middle of 4 runs] | [6] 5.76 µM | [8] 19.9 µM | [13] 77.6 µM and 50 µM

CNC(=O)Oc1cccc(N=CN(C)C)c1
not listed: [10] | [15] | [16] | [17] | [18]
inactive: all other assays above

O=C(O)CCCOc1ccc(Cl)cc1Cl
active: CYP3A5 (gene 1577) 36.5 µM | [1] 10.1 µM
not listed: [10] | [15] | [16] | [17] | [18]
inactive: all other assays above

CCC(C)(NC(=O)c1cc(Cl)c(C)c(Cl)c1)C(=O)CCl (stereo not drawn)
active: CYP3A5 (gene 1577) 89.6 µM | [1] 46.5 µM | [2] 74.9 µM | [3] 73.8 µM | [4] 78.7 µM | [7] 50.2 µM | [8] 89.2 µM | HGF (gene 3082) 77.4 µM | [13] 80.8 µM
inactive: [5] | [6] | [9] | [11] | [12] | [14]

CCC(C)(C)C(=O)OC1=C(c2ccc(Cl)cc2Cl)C(=O)OC12CCCCC2
active: [11] 31.1 µM
not listed: [10] | [15] | [17] | [18]
inactive: all other assays above

CCOCN(C(=O)CCl)c1c(C)cccc1CC
active: [1] 87.7 µM | [2] 92.5 µM | [3] 84.6 µM | [4] 83.4 µM | [6] 77.9 µM | [11] 76.4 µM | [13] 63 µM
not listed: [10] | [15] | [17] | [18]
inactive: all other assays above

COP(=S)(OC)Oc1ccc([N+](=O)[O-])cc1
not listed: [16] | [17] | [18]
inactive: all other assays above

C#CCN1C(=O)COc2cc(F)c(N3C(=O)C4=C(CCCC4)C3=O)cc21
active: [1] 25.4 µM | [2] 16.1 µM | [11] 23.5 µM
not listed: [15] | [18]
inactive: all other assays above

CNC(=O)CSP(=S)(OC)OC
not listed: [10] | [15] | [17]
inactive: all other assays above

O=C(O)C(F)(F)C(F)(F)C(F)(F)C(F)(F)C(F)(F)C(F)(F)C(F)(F)F
inactive: CYP3A5 (gene 1577) | [3] | [4] | [5] | [6] | [7] | [8] | [9] | HGF (gene 3082) | [11] | [12] | [13] | [14] | [18]
active: [1] 11 µM and 8 µM | [2] 6.42 µM and 5.96 µM | [8] 50 µM | [10] 15.2 µM and 7.54 µM

Reference: PubChem BioAssay (EPA / NIEHS)
